From the supplement of paper PMC7261846
± gives the uncertainty stated by the source.

Tested on: Candida albicans SNY425 biofilm
Assay: biofilm OD600 with compound plus antifungal (OD600 (absorbance)); higher = more biofilm remaining
[1] = assay detail: disruption of 24-h mature biofilm (compound + antifungal for a second 24 h)
[2] = assay detail: sustained inhibition (compound + antifungal during 90-min adherence and 24-h growth)

| Structure (SMILES) | biofilm OD600 [1] | biofilm OD600 [2] |
| --- | --- | --- |
| CNC(=O)[C@H](Cc1c[nH]c2ccccc12)NC(=O)[C@@H](CC(=O)NO)CC(C)C + CC[C@H](C)C[C@H](C)CCCCCCCCC(=O)N[C@H]1C[C@@H](O)[C@@H](NCCN)NC(=O)[C@@H]2[C@@H](O)CCN2C(=O)[C@H]([C@H](O)CCN)NC(=O)[C@H]([C@H](O)[C@@H](O)c2ccc(O)cc2)NC(=O)[C@@H]2C[C@@H](O)CN2C(=O)[C@H]([C@@H](C)O)NC1=O [caspofungin] (first compound 12.5 µM) | 0.278 ± 0.01 | 0.187 ± 0.0076 |
| O=C(O[C@@H]1Cc2c(O)cc(O)cc2O[C@@H]1c1cc(O)c(O)c(O)c1)c1cc(O)c(O)c(O)c1 [Epigallocatechin gallate] + CC[C@H](C)C[C@H](C)CCCCCCCCC(=O)N[C@H]1C[C@@H](O)[C@@H](NCCN)NC(=O)[C@@H]2[C@@H](O)CCN2C(=O)[C@H]([C@H](O)CCN)NC(=O)[C@H]([C@H](O)[C@@H](O)c2ccc(O)cc2)NC(=O)[C@@H]2C[C@@H](O)CN2C(=O)[C@H]([C@@H](C)O)NC1=O [caspofungin] (first compound 12.5 µM) | 0.264 ± 0.016 | 0.211 ± 0.01 |
| CO[C@@H]1[C@H](OC(=O)/C=C/C=C/C=C/C=C/C(=O)O)CC[C@]2(CO2)[C@H]1[C@@]1(C)O[C@@H]1CC=C(C)C [Fumagillin] + CC[C@H](C)C[C@H](C)CCCCCCCCC(=O)N[C@H]1C[C@@H](O)[C@@H](NCCN)NC(=O)[C@@H]2[C@@H](O)CCN2C(=O)[C@H]([C@H](O)CCN)NC(=O)[C@H]([C@H](O)[C@@H](O)c2ccc(O)cc2)NC(=O)[C@@H]2C[C@@H](O)CN2C(=O)[C@H]([C@@H](C)O)NC1=O [caspofungin] (first compound 12.5 µM) | 0.257 ± 0.0085 | 0.166 ± 0.0044 |
| CO[C@@H]1[C@H](OC(=O)/C=C/C=C/C=C/C=C/C(=O)O)CC[C@]2(CO2)[C@H]1[C@@]1(C)O[C@@H]1CC=C(C)C [Fumagillin] + C[C@@H]1[C@H](O)[C@@H](C)/C=C/C=C/C=C/C=C/C=C/C=C/C=C/[C@H](O[C@@H]2O[C@H](C)[C@@H](O)[C@H](N)[C@@H]2O)C[C@@H]2O[C@](O)(C[C@@H](O)C[C@@H](O)[C@H](O)CC[C@@H](O)C[C@@H](O)CC(=O)O[C@H]1C)C[C@H](O)[C@H]2C(=O)O [amphotericin B] (first compound 12.5 µM) | 0.264 ± 0.0097 | 0.185 ± 0.0052 |
